FLuc modulator – firefly luciferase modulation, counter-screen for miR-21 project. P08659. purified FLuc, Km substrates, luminescence inhibition. Potency, µM (doses to about 57.5 µM), most hits filed as inhibitors. 360,000 tested, 6.9% active; further: nearly all actives have a fitted effect of over 55% in size
Target sequence (P08659 whole entry, looked up): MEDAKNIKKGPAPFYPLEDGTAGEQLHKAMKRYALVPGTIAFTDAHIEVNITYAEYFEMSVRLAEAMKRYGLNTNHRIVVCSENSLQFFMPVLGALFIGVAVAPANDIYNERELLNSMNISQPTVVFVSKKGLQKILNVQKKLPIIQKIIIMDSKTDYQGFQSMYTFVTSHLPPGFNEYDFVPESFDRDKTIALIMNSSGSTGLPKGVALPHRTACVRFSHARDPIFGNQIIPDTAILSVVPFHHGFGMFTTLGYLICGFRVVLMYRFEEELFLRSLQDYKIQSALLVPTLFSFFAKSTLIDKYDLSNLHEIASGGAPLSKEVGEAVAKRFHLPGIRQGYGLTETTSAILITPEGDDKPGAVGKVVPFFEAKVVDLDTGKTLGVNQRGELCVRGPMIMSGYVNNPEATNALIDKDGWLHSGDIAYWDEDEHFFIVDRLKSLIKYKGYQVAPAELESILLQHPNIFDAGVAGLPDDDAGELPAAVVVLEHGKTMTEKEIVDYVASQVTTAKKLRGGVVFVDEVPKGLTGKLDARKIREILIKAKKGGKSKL
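Purified P. pyralis luciferase, 10 nM final, with Km-level 10 uM D-luciferin and 10 uM ATP in 50 mM Tris acetate pH 7.5, 10 mM Mg acetate, 0.01% Tween-20, 0.05% BSA; 6-point qHTS titration about 60 µM downward; luminescence read.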
SMN2 splice up – enhancers of SMN2 splice variant expression. HEK293 SMN2-luciferase splicing reporter, luminescence, 30-36 h. 210,000 tested, 2.8% active. AID 1458. Potency, µM (titrated, usually from 46.1 µM), most hits filed as activators; further: nearly all actives have a fitted effect of over 55% in size
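HEK293 cells carry an SMN2 minigene-luciferase reporter in which exon 7 inclusion puts luciferase in frame. Cells were seeded at 2000 cells/well, attached for 10-12 hours, then exposed to compounds for 30-36 hours at 37C before ONE-Glo luminescence.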
Rab9 promoter act – activates the Rab9 promoter. Huh7 Rab9 promoter-luciferase reporter, luminescence, 24 h. 320,000 tested, 2.8% active. Potency, µM (series often up to 9.22 µM), hits mostly activators; further: nearly all actives have a fitted effect of over 60% in size
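Luminescence read-out: Huh7 cells stably expressing Rab9-luciferase, treated 24 h with compound at 37 °C, then lysed with luciferase reagent for 10 min at ambient before reading.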
ELG1 genotoxic – genotoxicity induction in ELG1-luciferase HEK293T cells. HEK293T ELG1-luciferase reporter, luminescence, 16 h. 330,000 tested, 1.3% active. Potency, µM (top dose mostly 46 µM), hits mostly activators; further: nearly all actives have a fitted effect of over 60% in size
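Genotoxicity was scored as increased ELG1-luciferase reporter signal, measured by ONE-Glo luminescence (30 min, room temperature). Compound or vehicle exposure of the HEK293T reporter cells lasted 16 hr at 37°C.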
Luc counter – blocks Kinase-Glo luciferase, a counter-screen artifact. Q27757. 200,000 tested, 0.28% active. AID 1379. Kinase-Glo luciferase, ATP luminescence, 8 min. Potency, µM (doses to about 38.3 µM), most hits filed as inhibitors; further: nearly all actives have a fitted effect of over 60% in size
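Kinase-Glo luciferase light output from ATP and luciferin was measured with 10 uM ATP, within the enzyme's linear range. Buffer: 50 mM imidazole pH 7.2, 50 mM KCl, 7 mM MgCl2, 0.01% Tween 20, 0.05% BSA; luminescence read after 8 min at ambient temperature.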
NPC1 prom act – activates the NPC1 promoter; Huh7 NPC1 promoter luciferase reporter, 24 h; Potency, µM (top dose mostly 9.22 µM), actives largely listed as activators; 320,000 tested, 2.4% active; AID 485313; further: nearly all actives have a fitted effect of over 60% in size
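Huh7 reporter cells (NPC1 promoter driving luciferase) are dosed with compound for 24 h at 37 °C, 5% CO2; luciferase detection reagent is then added and luminescence measured after 10 min at ambient temperature.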
A number is an active result; . = inactive; ? = inconclusive; / = no result shown; [ ] = remark or other dose. Hits are enriched below; roughly 7.5% of the tested compounds scored in any of these assays. The call rests on the fitted dose curve; in most records, active means well fitted curve in the direction sought with a large enough effect; inconclusive means small, poorly fitted or top-dose-only effect, or another doubt; inactive means no such curve, though single readings can be large; an effect the other way counts as inactive or inconclusive.

SMILES | FLuc modulator | SMN2 splice up | Rab9 promoter act | ELG1 genotoxic | Luc counter | NPC1 prom act
Cc1cc(O)c(/C=N/Nc2ccc(F)cc2)c(=O)o1 | 13.5µM | . | . | . | . | .
Cc1ccc2nc(-c3ccncc3)c(Nc3ccccc3C)n2c1 | . | 11.2µM | / | / | / | /
CCNC(=S)NNC(=O)c1cc(-c2cccc(OC)c2)nc2ccccc12 | 0.67µM | ? | . | ? | ? | .
Cc1cn2c(=O)cc(COc3ccccc3NC(=O)c3ccccc3C)nc2s1 | . | . | / | / | / | /
Cc1ccc2nc(-c3ccc(NC(=O)COc4c(C)ccc(C)c4C)cc3)sc2c1 | 19µM | ? | / | / | / | /
C/C(CC(=O)Nc1ccccn1)=N\NC(=O)c1ccccc1O | 16.9µM | / | . | 16.4µM | / | .
COc1ccc2sc(NC(=O)CC(C)C)nc2c1 | 11µM | ? | 4.5µM | 18µM | . | ?
Cc1ccc2oc(C(=O)N(Cc3cccc(F)c3)C3CCS(=O)(=O)C3)c(C)c2c1 (stereo unspecified) | . | . | / | / | / | /
CCc1ccc(NS(=O)(=O)c2ccc3[nH]cc(C(=O)N4CCc5ccccc54)c(=O)c3c2)cc1 | 21µM | ? | . | ? | . | .
C/C(CC(=O)Nc1cc(C)ccn1)=N\NC(=O)c1cccc(C)c1O | ? | / | . | 5.8µM | / | .
Cc1ccc2oc(-c3ccc(C)c(NC(=O)/C=C/c4ccc(Cl)cc4)c3)nc2c1 | 12µM | . | / | / | / | /
Cn1cnc2cc(NCc3ccccc3O)ccc21 | ? | / | . | . | / | .
Cc1c(C(=O)N(Cc2ccccc2F)C2CCS(=O)(=O)C2)oc2ccc(F)cc12 (stereo unspecified) | . | . | / | / | / | /
Cc1ccc(CSc2nc3cccnc3n2Cc2nc(-c3ccccc3F)oc2C)cc1 | 5.4µM | / | / | / | / | /
CCCNC(=O)c1c(NC(=O)c2ccccc2F)sc2c1CCCCC2 | . | . | / | / | / | /
COc1ccc(C(=O)Nc2cccc(OC(=O)c3ccco3)c2)cc1 | 13.5µM | / | ? | 4.61µM | / | ?
CCOC(=O)c1cnc2ccccc2c1Nc1cc(C(=O)O)ccc1C | ? | . | . | . | . | .
CC(=O)c1cccc(NC(=O)CSc2ccc(-c3ccco3)nn2)c1 | 23.9µM | / | . | . | / | .
CCN(CC)S(=O)(=O)c1ccc(NC(=O)c2cccs2)cc1 | . | / | . | . | . | .
CCc1noc(C)c1C(=O)N(C)CC(=O)Nc1ccc(F)c(F)c1F | . | / | . | . | / | .
Cc1ccsc1C(=O)N(CC(C)C)c1c(N)n(Cc2ccccc2)c(=O)[nH]c1=O | . | / | . | . | / | .
CCCc1nc2nc(C)c(NS(=O)(=O)c3ccc(C)c(C)c3)c(=O)n2[nH]1 | ? | . | / | / | / | /
Cc1ccc(C(=O)Cc2cc3ccccc3oc2=O)c(C)c1 | 3µM | / | 0.79µM | ? | / | 1.4µM
Cc1cc(C)n2nc(C(=O)N/N=C/c3cn(C)nc3C)nc2n1 | . | / | . | . | / | .
O=C(NC(Cc1cccc(F)c1)C(=O)O)C1CCCCC1 (stereo unspecified) | . | / | . | . | / | .
SMILES | FLuc modulator | SMN2 splice up | Rab9 promoter act | ELG1 genotoxic | Luc counter | NPC1 prom act
CCc1nc(Nc2ccc(F)c(Cl)c2)c2c3c(sc2n1)CCCC3 | . | . | / | / | / | /
Cc1c(Cl)cccc1NC(=O)C(=O)NCCc1csc(-c2ccc(C(F)(F)F)cc2)n1 | . | / | / | / | / | /
Cc1cc(C)nc(NS(=O)(=O)c2ccc(NC(=O)CSc3nc(-c4ccccc4)c(C#N)c(=O)[nH]3)cc2)n1 | 11µM | . | . | . | . | .
COc1ccc(C(=O)NC(=S)NNC(=O)c2ccccc2O)cc1 | 21.3µM | / | . | . | / | .
CC(=O)N(C)/C=C1\Sc2ccccc2C1=O | ? | . | . | . | . | .
CCOc1ccc(C(=O)Nc2ccccc2C(=O)O)cc1 | 0.95µM | 8.9µM | 1µM | ? | . | 0.63µM
CCCN1CCC(=O)N([C@H](CSc2ccccc2)c2ccccc2)CC1 | ? | / | ? | . | / | ?
COc1ccc(S(=O)(=O)Nc2cccc(-c3ccc(N4CCOCC4)nn3)c2)cc1F | 6.75µM | / | / | / | / | /
Cc1ccc(Cn2ccc(NC(=O)c3noc4c3CCCCC4)n2)cc1 | ? | . | . | . | . | .
COc1ccc(N(C(=O)COc2ccc(C)cc2)S(=O)(=O)c2ccc(C)cc2)cc1 | . | . | . | . | . | .
COc1ccc(N=Cc2sc3ccccc3c2Cl)cc1 | 4.8µM | . | . | . | . | .
Cc1cc([N+](=O)[O-])ccc1N=Nc1c(N)[nH]n(-c2ccccc2)c1=O | . | . | . | . | . | .
O=C(CCN1C(=O)/C(=C/c2ccc(Cl)cc2)SC1=S)Nc1cccc(C(=O)O)c1 | 15µM | / | . | . | / | .
O=C(COC(=O)C12CC3CC(CC(O)(C3)C1)C2)Nc1ccc(Cl)cc1F | 7.6µM | / | 1.3µM | ? | / | ?
COc1ccc(-c2cn3cccc(C)c3n2)cc1F | 6µM | 5.6µM | 2.5µM | 4.6µM | ? | ?
NC(=O)CN(N=Nc1cccc([N+](=O)[O-])c1)c1cccc([N+](=O)[O-])c1 | . | . | . | . | . | .
COc1ccc(C(=O)Nc2cccc(OC(=O)c3ccc(C)c(C)c3)c2)cc1 | 10.7µM | ? | . | . | . | ?
CNc1cc(CSc2ccc(Cl)cc2)nc(C)n1 | 17µM | ? | 2.2µM | . | . | ?
Cc1nc2ccccc2c(=O)n1NC(=O)c1ccc(Cl)c(Cl)c1 | . | / | . | . | / | .
CCOC(=O)c1[nH]c(C)c(CCC(=O)Nc2ccc(N(CC)CC)cc2C)c1C | . | / | / | / | / | /
CCCCCCCCCCCCC(=O)N1CCCC[C@H]1CNC(=O)[C@@H](N)CCCCN | / | / | / | / | . | /
COC(=O)Cn1c(=NC(=O)c2ccc([N+](=O)[O-])s2)sc2cc(Br)ccc21 | . | . | . | . | . | .
Cn1c(O)c(N=Nc2ccccc2[N+](=O)[O-])c2ccccc21 | ? | / | ? | ? | / | 3.55µM
CC(C)C(=O)Nc1ccc(NC(=O)c2ccc(COc3ccccc3)cc2)cc1 | . | / | . | ? | / | .
CCOc1ccc(S(=O)(=O)Nc2nc3ccccc3nc2Nc2ccc(N3CCOCC3)cc2)cc1 | 10.7µM | . | . | . | . | .
SMILES | FLuc modulator | SMN2 splice up | Rab9 promoter act | ELG1 genotoxic | Luc counter | NPC1 prom act
Cc1cc(CNC(=O)c2ccc3nc(Cc4ccccc4F)oc3c2)nn1C | 10.7µM | / | 3.16µM | ? | / | 2.82µM
CC(C)OC(=O)c1cccc(C(=O)O)n1 | . | . | . | . | . | .
C=CCNC(=O)c1onc(CSc2ccc(Cl)cc2)c1C(=O)NCC=C | . | / | . | . | / | .
CC(/C=N/NC(=O)c1cc(-c2ccncc2)nc2ccccc12)=C\c1ccco1 | . | . | . | . | . | .
COC(=O)c1cc(NC(=O)Nc2cccc(Cl)c2)ccc1Cl | 30µM | . | . | . | . | .
COc1ccc(CC(=O)n2nc(-c3ccc(Cl)cc3)nc2NCc2ccco2)cc1 | . | ? | 3.2µM | . | . | ?
COc1ccc(CNC(=O)Cn2c(-c3ccccc3)cc(C(C)=O)c2C)cc1OC | . | . | / | / | / | /
Cc1ccc(NC(=O)COc2ccc(Br)cc2CO)cc1 | 13µM | . | . | . | . | .
